From the supplement of paper PMC9433436
± gives the standard deviation of the averaged measurements. The full ranking holds about 4,100 sequences; the median of “relative kcat/Km (krel) vs genomic leader AAAGAU” is about 1.7, and the highest 2% start at about 6.5. What follows is part of a selection rich in the highest values, with near analogues and random picks from the rest.

Biological target: T1, E. coli RNase P holoenzyme (M1 P RNA + rnpA protein) (UniProt P0A7Y8)
T1 sequence: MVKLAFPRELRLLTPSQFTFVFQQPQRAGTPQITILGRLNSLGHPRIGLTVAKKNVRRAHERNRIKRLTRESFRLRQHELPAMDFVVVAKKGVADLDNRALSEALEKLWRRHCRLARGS
Assay: relative kcat/Km (krel) vs genomic leader AAAGAU (relative (reference leader = 1)); higher = faster RNase P cleavage
Description: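 HTS-Kin: a pool of ptRNA-Met (21C construct) with all 4096 combinations of 5' leader nucleotides N(-6) to N(-1) was processed in vitro by E. coli RNase P (P RNA + rnpA/C5 protein) under multiple-turnover conditions at 37 C, pH 8, 17.5 mM MgCl2. Residual substrate was Illumina-sequenced at several fractions reacted, and relative kcat/Km (krel) was computed by internal competition kinetics, calibrated to the genomic leader (AAAGAU = 1). The listed hexamer is the varied N(-6)..N(-1) leader (DNA letters), and it sits between a fixed 5' stem-loop flank (GCAUGCACGAAAGUGCGUGCUAUGAA) and the mature tRNA-Met starting GGCUACGUAGCUCAGUUGG. Two technical replicates are averaged.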

[1] = fraction of substrate reacted: ~9-10% (9.79% repeat 1, 9.1% repeat 2)
[2] = fraction of substrate reacted: ~13-16% (15.68% repeat 1, 13.17% repeat 2)
[3] = fraction of substrate reacted: ~26-29% (28.66% repeat 1, 26.4% repeat 2)

TGCTGC
relative kcat/Km [1]: 1.63 ± 0.12
relative kcat/Km [2]: 1.51 ± 1.2
relative kcat/Km [3]: 2.71 ± 1

TCCATG
relative kcat/Km [2]: 1.42 ± 0.26
relative kcat/Km [3]: 3.46 ± 0.3

TATTGA
relative kcat/Km [1]: 3.87 ± 0.33
relative kcat/Km [2]: 4.42 ± 1.1
relative kcat/Km [3]: 6.93 ± 3.1

TTTTGC
relative kcat/Km [1]: 3.65 ± 1.3
relative kcat/Km [2]: 4.42 ± 1.1
relative kcat/Km [3]: 6.61 ± 2.8

AGTTTA
relative kcat/Km [1]: 2.86 ± 0.36
relative kcat/Km [2]: 3.18 ± 0.34
relative kcat/Km [3]: 4.93 ± 2.3

ACCTCC
relative kcat/Km [1]: 3.29 ± 2.2
relative kcat/Km [2]: 3.3 ± 0.22
relative kcat/Km [3]: 4.3 ± 0.6

CCCGAG
relative kcat/Km [1]: 1.48 ± 0.82
relative kcat/Km [2]: 0.888 ± 0.25
relative kcat/Km [3]: 3.16 ± 0.072

GATTAA
relative kcat/Km [1]: 3.21 ± 0.97
relative kcat/Km [2]: 3.86 ± 0.81
relative kcat/Km [3]: 5.57 ± 2.6

GGTCAA
relative kcat/Km [1]: 0.981 ± 0.11
relative kcat/Km [2]: 1.45 ± 0.14
relative kcat/Km [3]: 1.83 ± 1.1

TGCAAA
relative kcat/Km [1]: 0.962 ± 0.78
relative kcat/Km [2]: 1.86 ± 0.54
relative kcat/Km [3]: 2.7 ± 1.3

ATCCGC
relative kcat/Km [1]: 3.93 ± 0.99
relative kcat/Km [2]: 4.36 ± 1.7
relative kcat/Km [3]: 6.74 ± 2.5

GACTAT
relative kcat/Km [1]: 4.87 ± 2
relative kcat/Km [2]: 5.68 ± 1.6
relative kcat/Km [3]: 8.33 ± 3.5

AGTGTG
relative kcat/Km [3]: 0.473 ± 0.33

CTATCT
relative kcat/Km [1]: 3.05 ± 0.67
relative kcat/Km [2]: 3.54 ± 0.89
relative kcat/Km [3]: 4.18 ± 1.4

TGAGAC
relative kcat/Km [1]: 2.71 ± 1.3
relative kcat/Km [2]: 2.56 ± 0.093
relative kcat/Km [3]: 4.48 ± 1.3

TTGTCG
relative kcat/Km [3]: 1.07 ± 0.3

AGTTAC
relative kcat/Km [1]: 3.18 ± 1.6
relative kcat/Km [2]: 5.31 ± 0.22
relative kcat/Km [3]: 7.26 ± 2.7

CTAGTA
relative kcat/Km [1]: 1.32 ± 0.52
relative kcat/Km [2]: 0.841 ± 0.56
relative kcat/Km [3]: 1.69 ± 0.87

TTCACG
relative kcat/Km [1]: 2.05 ± 1.9
relative kcat/Km [2]: 2.41 ± 0.2
relative kcat/Km [3]: 4.56 ± 1.4

TCCGAT
relative kcat/Km [1]: 2.34 ± 0.53
relative kcat/Km [2]: 2.91 ± 1.4
relative kcat/Km [3]: 4.01 ± 1.3

TCAGCC
relative kcat/Km [1]: 2.48 ± 0.96
relative kcat/Km [2]: 2.37 ± 0.56
relative kcat/Km [3]: 3.15 ± 0.59

AGGCTC
relative kcat/Km [3]: 0.722 ± 0.43

CAAATA
relative kcat/Km [1]: 2.33 ± 2.3
relative kcat/Km [2]: 1.68 ± 0.092
relative kcat/Km [3]: 1.78 ± 0.47

CAGATT
relative kcat/Km [1]: 1.72 ± 0.68
relative kcat/Km [2]: 2 ± 0.1
relative kcat/Km [3]: 2.79 ± 0.81

TTATAC
relative kcat/Km [1]: 4.34 ± 1.3
relative kcat/Km [2]: 5.2 ± 0.6
relative kcat/Km [3]: 7.47 ± 2.9

TCTGTT
relative kcat/Km [1]: 1.56 ± 0.75
relative kcat/Km [2]: 1.38 ± 1.1
relative kcat/Km [3]: 1.89 ± 1.2

ATAGGT
relative kcat/Km [3]: 2.15 ± 1.4

TGTTAA
relative kcat/Km [1]: 4.01 ± 0.87
relative kcat/Km [2]: 5.39 ± 1.7
relative kcat/Km [3]: 7.94 ± 3.5

TATTAA
relative kcat/Km [1]: 4.01 ± 2.3
relative kcat/Km [2]: 5.12 ± 0.072
relative kcat/Km [3]: 6.96 ± 2.6

ACTTAC
relative kcat/Km [1]: 3.88 ± 2.3
relative kcat/Km [2]: 4.09 ± 0.096
relative kcat/Km [3]: 5.29 ± 1.6

CCAGTC
relative kcat/Km [1]: 2.41 ± 0.63
relative kcat/Km [2]: 1.32 ± 0.76
relative kcat/Km [3]: 1.52 ± 0.37

ATCTTT
relative kcat/Km [1]: 3.55 ± 1.4
relative kcat/Km [2]: 4.27 ± 0.42
relative kcat/Km [3]: 6.67 ± 2.8

AGACGT
relative kcat/Km [3]: 1.98 ± 1.9

TGATAC
relative kcat/Km [1]: 2.83 ± 0.46
relative kcat/Km [2]: 3.97 ± 0.42
relative kcat/Km [3]: 5.76 ± 2.1

TTGCAA
relative kcat/Km [1]: 1.54 ± 0.37
relative kcat/Km [2]: 2.13 ± 0.72
relative kcat/Km [3]: 2.92 ± 0.97

TGATGT
relative kcat/Km [2]: 1.13 ± 1.1
relative kcat/Km [3]: 1.37 ± 0.91

CGTCAA
relative kcat/Km [1]: 1.61 ± 0.25
relative kcat/Km [2]: 3.42 ± 0.92
relative kcat/Km [3]: 5.08 ± 1.4

GTCTAC
relative kcat/Km [1]: 4.47 ± 0.65
relative kcat/Km [2]: 6.86 ± 2.4
relative kcat/Km [3]: 10.1 ± 4.8

GCCGAA
relative kcat/Km [1]: 3.56 ± 1.2
relative kcat/Km [2]: 4.16 ± 0.78
relative kcat/Km [3]: 6.35 ± 2.4

TCCGAG
relative kcat/Km [1]: 2.34 ± 0.033
relative kcat/Km [2]: 2.52 ± 1.4
relative kcat/Km [3]: 5.01 ± 2.2

ATCGCT
relative kcat/Km [1]: 2.5 ± 0.7
relative kcat/Km [2]: 2.34 ± 0.31
relative kcat/Km [3]: 3.27 ± 0.6

AAATCA
relative kcat/Km [1]: 1.55 ± 0.36
relative kcat/Km [2]: 1.42 ± 0.17
relative kcat/Km [3]: 1.8 ± 0.46

GTATTT
relative kcat/Km [1]: 3.06 ± 2
relative kcat/Km [2]: 3.71 ± 0.4
relative kcat/Km [3]: 5.37 ± 1.9

TTCCAA
relative kcat/Km [1]: 4.78 ± 1.8
relative kcat/Km [2]: 6.03 ± 0.65
relative kcat/Km [3]: 8.56 ± 3.5

CTCGAG
relative kcat/Km [1]: 1.8 ± 0.06
relative kcat/Km [2]: 1.72 ± 1.4
relative kcat/Km [3]: 3.97 ± 1.3

TATTGG
relative kcat/Km [1]: 0.568 ± 0.24
relative kcat/Km [3]: 1.46 ± 0.98

TGTCAT
relative kcat/Km [1]: 3.5 ± 1.3
relative kcat/Km [2]: 4.28 ± 1.1
relative kcat/Km [3]: 6.84 ± 3.2

GTCGCG
relative kcat/Km [1]: 2.3 ± 2.2
relative kcat/Km [2]: 1.77 ± 0.36
relative kcat/Km [3]: 3.47 ± 0.87

TGTATC
relative kcat/Km [1]: 1.92 ± 0.29
relative kcat/Km [2]: 2.43 ± 0.36
relative kcat/Km [3]: 4 ± 1.6

GGATGG
relative kcat/Km [3]: 0.8644 ± 0.0076

GTCTAA
relative kcat/Km [1]: 4.58 ± 0.43
relative kcat/Km [2]: 7.55 ± 1.7
relative kcat/Km [3]: 10.1 ± 4.8

CTAGAT
relative kcat/Km [2]: 1.15 ± 0.17
relative kcat/Km [3]: 1.83 ± 0.17

ATCAAG
relative kcat/Km [2]: 1.96 ± 0.14
relative kcat/Km [3]: 3.87 ± 0.91

ACCTAT
relative kcat/Km [1]: 3.74 ± 1.7
relative kcat/Km [2]: 4.66 ± 0.24
relative kcat/Km [3]: 6.39 ± 2.5

TCGTAT
relative kcat/Km [1]: 4.13 ± 0.92
relative kcat/Km [2]: 4.78 ± 0.97
relative kcat/Km [3]: 7.28 ± 3.4

ATCAAC
relative kcat/Km [1]: 3.56 ± 1.5
relative kcat/Km [2]: 4.05 ± 0.78
relative kcat/Km [3]: 5.86 ± 1.6

GTCCAC
relative kcat/Km [1]: 5.04 ± 1.9
relative kcat/Km [2]: 6.06 ± 1.1
relative kcat/Km [3]: 8.78 ± 3.9

CTAATT
relative kcat/Km [1]: 2.55 ± 1
relative kcat/Km [2]: 1.92 ± 0.32
relative kcat/Km [3]: 2.36 ± 0.52

TTCTCC
relative kcat/Km [1]: 5.23 ± 2.1
relative kcat/Km [2]: 6.12 ± 0.67
relative kcat/Km [3]: 8.25 ± 3

GATAAA
relative kcat/Km [1]: 1.84 ± 0.48
relative kcat/Km [2]: 2.34 ± 0.5
relative kcat/Km [3]: 3.8 ± 1.4

AATTAC
relative kcat/Km [1]: 3.5 ± 1.7
relative kcat/Km [2]: 3.97 ± 0.31
relative kcat/Km [3]: 5.32 ± 1.9

CTCTTC
relative kcat/Km [1]: 3.63 ± 0.69
relative kcat/Km [2]: 4.38 ± 0.62
relative kcat/Km [3]: 6.47 ± 2.3

GGCTCC
relative kcat/Km [1]: 2.56 ± 0.54
relative kcat/Km [2]: 1.96 ± 0.23
relative kcat/Km [3]: 2.25 ± 0.7
